An excerpt weighted towards active compounds, which were near 0.63% of everything screened.
TSHR antag – Antagonists of the Thyroid Stimulating Hormone Receptor: HTS campaign. activity change, negative = inhibition, % at 11.5 µM. TSHR-expressing cells, TSH-stimulated cAMP HTRF, 2 h; hits give low values. hit rate 0.2% among 330,000. AID 504810, 2011;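 active = activity change below a set negative limit, meaning inhibition stronger than a set level, cut at about -70% in these data; inconclusive = activity change between two set negative limits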; note: % is set by controls: 0 for no effect and ±100 for the full control effect
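Cell-based HTRF cAMP assay; TSHR cells + compound, TSH EC80 (4nM final), 2 h, 37 deg C. Lysis with anti-cAMP cryptate and cAMP-d2, 30 min RT, read 665/620 nm.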
TCR act – Activators of T cell receptors: qHTS campaign; AID 504894, 2011; 330,000 tested, under 10 active; primary human leukocytes, anti-CD3, IL-2 HTRF, 48 h; Potency, µM (highest dose often 9.22 µM), inactives show at the top dose activation of IL-2 secretion, most hits filed as activators; active = well fitted activation curve with a large enough effect; inconclusive = small, poorly fitted or top-dose-only effect, or another doubt; inactive = no such curve, though single readings can be large or run the other way; note: % of control where 0% means no effect
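Human primary leukocytes + a-CD3 beads + cpd, 48 hr; IL-2 in supernatant by HTRF (ex 320nm / em 665nm). No co-stimulatory signal supplied.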
Pin1 inh – qHTS Assay to Find Inhibitors of Pin1; Pin1 FP peptide displacement, HiFluor488, 10 min; hit rate 0.009% among 390,000; Potency, µM (top dose mostly 115 µM), for the others: at the highest dose activity, negative = inhibition, most hits filed as inhibitors; active = well fitted inhibition curve with a large enough effect in the polarisation, with a control signal flat, not every such curve was filed as active; inconclusive = small, poorly fitted or top-dose-only effect, or effect the other way, or a change in a side signal; inactive = no such curve, though single readings can be large or run the other way; the % refers to the polarisation; note: potency is the fitted concentration of half-maximal effect; % is set by controls: 0 for no effect and ±100 for the full control effect
Target sequence (Q13526 whole entry, looked up): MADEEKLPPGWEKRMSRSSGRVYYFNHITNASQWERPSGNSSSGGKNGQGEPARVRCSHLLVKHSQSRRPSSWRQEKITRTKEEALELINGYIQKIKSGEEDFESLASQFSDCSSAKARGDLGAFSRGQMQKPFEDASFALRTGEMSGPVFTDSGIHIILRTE
gsp antag – qHTS for Antagonists of gsp, the Etiologic Mutation Responsible for Fibrous Dysplasia/McCune-Albright Syndrome: qHTS. gsp-mutant cells, cAMP HTRF, 30 min. Potency, µM (highest dose often 76.9 µM), inactives show at the top dose activity change, negative = inhibition, most hits filed as inhibitors. hit rate 0.4% among 340,000. AID 624288, 2012; calls by dose curve; cell line not stated here;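 note: intracellular cAMP measured with PDE inhibitor Ro 20-1724 present during compound exposure; potency is the fitted concentration of half-maximal effect; % is set by controls: 0 for no effect and ±100 for the full control effect; nearly all actives have a fitted effect of over 65% in size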
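Cells, 2000/well, grown 16–24 h in DMEM 10% FBS with 0.5 mg/ml G418, then compounds plus […] (300 uM addition stock), 30 min at 37C. cAMP read by HTRF (cAMP-d2 and anti-cAMP antibody-K in lysis buffer) after 30 min RT.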
gsp agonist – qHTS for Agonist of gsp, the Etiologic Mutation Responsible for Fibrous Dysplasia/McCune-Albright Syndrome: qHTS | gsp mutant cells, cAMP HTRF, 30 min | Potency, µM (top dose mostly 76.9 µM), inactives show at the highest dose activation (cAMP increase), usual class: activators | hit rate 0.13% among 340,000 | AID 624287, 2012; active = well fitted activation curve with a large enough effect; inconclusive = small, poorly fitted or top-dose-only effect, or another doubt; inactive = no such curve, though single readings can be large or run the other way; cell line not stated here;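 note: phosphodiesterase inhibitor Ro 20-1724 added with compounds to block cAMP breakdown; potency is the fitted concentration of half-maximal effect; nearly all actives have a fitted effect of over 60% in size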
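Cells stably selected in G418 were plated at 2000/well, grown 16-24 hr, then given compounds in DMSO with the PDE inhibitor […] (300 uM solution added) for 30 min at 37C; cAMP was read by HTRF.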
* marks the source's active call; other numbers are inactive results; u = inconclusive; x = not tested or not shown; [ ] = remark or other dose.

SMILES | TSHR antag | TCR act | Pin1 inh | gsp antag | gsp agonist
CN1C(=O)C(N=Nc2ccc([N+](=O)[O-])cc2)SC1=S (centres undefined) | x | 2.8% | -14.9% | 31.6µM* | u
CC1=C/C(=C(/c2cc(C)c(O)c(Br)c2)c2ccccc2S(=O)(=O)O)C=C(Br)C1=O | -29.1 | 18.4% | u | 20µM* | -160.6%
CC1=CCC2C(=O)N(c3ccc(C(=O)Nc4ccccc4Cl)cc3)C(=O)C2C1 (centres undefined) | -81.9* | -4.7% | -6.9% | -13.7% | 10.9%
CCN(CC)c1ccc(Nc2nc(N3CCOCC3)c3ccccc3n2)cc1 | -19.0 | 6.6% | 4.2% | 50.1µM* | -18.9%
CCOC(=O)c1ccc(-c2ccc3oc(-c4ccsc4)cc(=O)c3c2)cc1F | -10.7 | -2.7% | -0.6% | 7.08µM* | x
COc1ccc(C2Nc3ccccc3C(=O)N2C2CCCCC2)cc1 (centres undefined) | -12.8 | -0.2% | -1.0% | -21.0% | 31.4%
Cn1cc(C(=O)C(=O)NC2CC2)c2ccccc21 | x | 2.8% | 16.5% | -0.2% | -3.5%[15.4 µM]
COc1ccc(CNC(=O)c2cnc3scc(C)n3c2=O)cc1 | 10.7 | -2.9% | 10.7% | 7.5% | u
Cc1ccc(S(=O)(=O)N2CCCCC2CCNC(=O)C(=O)NCc2ccccc2C)cc1 (centres undefined) | 6.6 | 5.2% | -2.4% | -6.8% | 39.6%[15.4 µM]
CC(NC(=O)CN(C)Cc1cccc(Cl)c1)c1ccccc1 (centres undefined) | x | -9.5% | 5.6% | 11.2µM* | 1.8%[15.4 µM]
Cc1cccc(NC(=O)c2cc(Cl)ccc2[N+](=O)[O-])c1 | 1.2 | 12.0%[46.1 µM] | -8.1% | 9.0% | -5.9%[15.4 µM]
CS(=O)(=O)N1N=C(c2ccco2)CC1c1ccccc1Cl (centres undefined) | 25.2 | -2.9% | 2.3% | 6.0% | 16.9%
COc1ccc(CCNC(=O)Cn2c(=O)n(-c3cc(F)ccc3F)c(=O)c3sccc32)cc1OC | -0.9 | -0.8% | -6.7% | 31.6µM* | -27.9%
O=C(NCc1ccco1)c1cccnc1Cl | 16.8 | -4.3%[46.1 µM] | -1.1% | 3.9% | 26.2%[15.4 µM]
CCCSc1nsc(NC(=O)CC)n1 | -15.9 | -1.5% | -7.4% | 2.4% | 17.0%[15.4 µM]
COc1cccc(N2CCN(c3ncnc4c3[nH]c3ccccc34)CC2C)c1 (centres undefined) | -100.2* | 4.7%[46.1 µM] | x | x | x
Cc1c(CCOC(=O)C23CC4(C)CC(C)(CC(C)(C4)C2)C3)sc[n+]1CC(=O)c1ccccc1 | 14.4 | -7.4% | -3.4% | 17.1% | -1.3%[15.4 µM]
CC1Sc2ccc(S(=O)(=O)N3CCC(C(=O)NCCc4ccccc4)CC3)cc2NC1=O (centres undefined) | -5.4 | -3.0% | -0.1% | u | -10.2%
Nc1nc(SCC(=O)Nc2cc(Cl)c(Cl)cc2Cl)n[nH]1 | -74.0* | 0.6%[46.1 µM] | 7.3% | 4.1% | -8.4%[15.4 µM]
CCOC(=O)/C(C#N)=C\c1c(OCC)n(CC)c2ccccc12 | -1.2 | -7.8%[46.1 µM] | 1.7% | 25.1µM* | -2.8%[15.4 µM]
COCc1cc(C)n(CC(=O)NC(C)c2ccccc2)c(=O)c1C#N (centres undefined) | 18.9 | x | -2.7% | 14.3% | u
O=C(C(Cl)Cl)N1CCN(Cc2ccc3c(c2)OCO3)CC1 | 4.3 | 3.4% | -1.1% | -1.0% | -11.0%
Cc1cc(C)n(C(=O)CNC(=O)c2ccc(C(C)(C)C)cc2)n1 | 0.0 | 1.1% | 8.6% | 1.5% | 8.4%
CCCNC(=O)Cn1cnc2sc(C(=O)N3CCN(CCC)CC3)c(C)c2c1=O | -5.7 | -2.0% | -3.9% | 6.7% | u
COC(=O)c1sc(NC(=O)C2CCCCC2C(=O)O)c(C(=O)OC)c1C (centres undefined) | -3.0 | 3.1% | -0.2% | 9.3% | 14.1µM*
CC(C)C1CC(CCN2CCCCC2)(c2ccccc2)CCO1 (centres undefined) | 0.9 | 0.4% | 5.3% | -0.9% | -7.8%
CCc1ccc(/C=C/C(=O)c2cc(Br)ccc(=O)c2O)cc1 | -87.2* | 2.3% | u | -10.2% | 2.3%

High-throughput results: PubChem BioAssay, National Center for Advancing Translational Sciences (NCATS)
